Experimental data from PubChem BioAssay.
Records with an inconclusive call do not appear. Calls of active or inactive are those of the source.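 Rule for the calls, unless noted: active = differentiation response of at least 50%, scaled between solvent and reference control, from cells with both markers; inactive = the rest.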

Tests used:
[1] = rapamycin-like changes in RPL19A-GFP expression – cell-based, S. cerevisiae, multiplex flow cytometry, primary screen (AID 1862; in the data active = percent of DMSO control GFP below about 86%;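 note: lower values mimic rapamycin by blocking the RPL19A rise seen in DMSO cells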); details: S. cerevisiae RPL19A-GFP strain, flow cytometry fluorescence, 3 h; at 10 µM; stronger effect = lower value
[2] = TOR pathway GLN3 branch reporter MEP2-GFP changes – S. cerevisiae, multiplex flow cytometry, primary screen (AID 1867;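 active = GFP response, as percent of the DMSO control, above the screen-wide mean plus 3 SD, about 139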;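 note: median GFP channel fluorescence of barcode-gated MEP2-GFP cells measured by flow cytometry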); details: S. cerevisiae MEP2-GFP strain, 3 h, at 10 µM, stronger effect = higher value, 100% means same as DMSO wells
[3] = TOR pathway RTG branch CIT2 reporter changes – S. cerevisiae, GFP fusion, multiplex flow cytometry, primary screen (AID 1870;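 active = percent response above a set limit, the screen-wide mean plus 3 SD, cut at about 130% in these data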;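 note: barcoded CIT2-GFP strain pooled with four other GFP strains with rapamycin as positive control; median GFP fluorescence per well over plate mean of DMSO wells so 100% = DMSO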); details: S. cerevisiae CIT2-GFP expression, 3 h, at 10 µM, stronger effect = higher value
[4] = TOR pathway LAP4-GFP level changes – S. cerevisiae, multiplex flow cytometry, primary screen (AID 1873;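 active = GFP signal, as percent of the solvent control, above the screen mean plus 3 SD, about 149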); details: S. cerevisiae LAP4-GFP expression, 3 h, at 10 µM, stronger effect = higher value
[5] = yeast AGP1-GFP level changes, GLN3 branch – cell-based, multiplex flow cytometry, S. cerevisiae, primary screen (AID 1887;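 active = GFP signal above the screen-wide mean plus 3 SD, that is over about 124.5% of the solvent control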;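 note: AGP1-GFP fusion strain of S. cerevisiae within a five-strain barcoded multiplex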); details: 3 h, at 10 µM, stronger effect = higher value
[6] = reduced mouse 2C T cell binding to pMHC/ICAM-1 vesicles – MLPCN validation set, flow cytometry, LFA-1/ICAM-1 modulator project, pilot screen (AID 2523;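 active = response below a set limit, under 55% cells CD8-positive and vesicle-bound, and CD8 cells' 90th-percentile brightness under 279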;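 for vesicle binding response: mean PE anti-B7-1 fluorescence of CD8+ cells relative to row control; 100% = QL9-loaded vesicles with DMSO vehicle in the same plate row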); details: 2C mouse CD8+ T cells, at 7 µM, stronger effect = lower value; double positive events: measured here: CD8+/vesicle+ event percentage
[7] = molecular target: Integrin beta-1 (Homo sapiens) + Integrin alpha-4 (Homo sapiens) (UniProt P13612+P05556); experiment: alpha4beta1 integrin LIBS antibody binding reduction – U937 cells, HUTS-21 mAb, flow cytometry, validation set, VLA-4 allosteric modulator project, pilot screen (AID 2674;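 active = inhibition above 50%, about 3 SD of the validation set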;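 note: antibody binding induced by the VLA-4 ligand LDV present at three times its Kd; 0% = LDV ligand with antibody and no compound and 100% = antibody without LDV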); details: HUTS-21 LIBS mAb binding, at 6.7 µM, stronger effect = higher value, binding induced by LDV ligand
[8] = calorie-restriction mimetic ROS inhibitors, yeast – validation compound set, pilot screen (AID 2706;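 active = superoxide response below 65% of plate, a cut near 3 SD across the whole screen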;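 note: yeast exposed to compound for one week at 30 degrees C before staining; 100% = mean of all compound wells on the same plate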); details: S. cerevisiae aging, superoxide DHE fluorescence; at 10 µM; stronger effect = lower value
[9] = molecular target: Beta-adrenergic receptor kinase 1 (Homo sapiens) (UniProt P25098); experiment: GRK2 binders displacing RNA aptamer, biochemical, validation, human GRK2, bead flow cytometry (AID 488806;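 active = aptamer binding inhibition above 30%, about 3 SD of noise from non-fluorescent compounds; inactive = inhibition at or below 30%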); details: bead-bound GRK2, FAM-aptamer displacement, at 10 µM, stronger effect = higher value
[10] = molecular target: Beta-2 adrenergic receptor (Homo sapiens) (UniProt P07550); experiment: agonist-induced loss of surface beta2AR – cell-based, FAP fluorogen, flow cytometry, validation set, pilot screen (AID 504459;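 active = percent response above 42, roughly 3 SD of non-fluorescent test compounds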;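 note: agonist-driven loss of surface beta2AR via internalization measured by FAP dye flow cytometry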); details: Am2.2-beta2AR cells, at 10 µM, stronger effect = higher value
[11] = molecular target: AP-2 complex subunit beta (Homo sapiens) (UniProt P63010); experiment: beta-arrestin/AP2 interaction blockers – biochemical, validation set, GST-AP2 beads, flow cytometry, pilot screen (AID 504541;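 active = inhibition above 54%, about 3 SD of non-fluorescent compounds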;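 note: AP2 carries R879A mutation and is captured from E. coli lysate; bead-bound FITC arrestin peptide fluorescence measuring arrestin peptide binding to AP2; 0% = DMSO wells and 100% = excess unlabeled arrestin peptide control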); details: FITC arrestin peptide, at 10 µM, stronger effect = higher value, AP2 beta2 appendage fragment, R879A mutant
[12] = cytosolic pH regulators acting via V-ATPase – S. cerevisiae, pHLuorin, HTS validation (AID 504600; in the data active = response above about 15%;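 note: plate controls were DMSO for no effect and reference compound for full effect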); details: V-ATPase proton transport, at 10 µM, stronger effect = higher value
[13] = test system: anti-desmoglein-3 scFv antibody binding to human DSG3; experiment: blockers of pathogenic pemphigus antibody–desmoglein-3 binding – biochemical, validation compound set, bead-based, flow cytometry, pilot screen (AID 588368;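 active = binding below the plate cutoff, the plate median minus 3 SD, with a reading above zero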;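 note: signal is the median channel fluorescence of bead-bound GFP antibody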); details: Protein G beads, DSG3-Fc, scFv-GFP binding, at 10 µM, stronger effect = lower value
[14] = Nile Red efflux blockade in pump-expressing yeast – validation compound set, multiplex, phenotypic, pilot screen (AID 588506;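 active = efflux inhibition above 0.42, the validation set average plus 4 SD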;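 note: Nile Red retained in cells so higher fluorescence means more efflux inhibition; 0 = negative control wells and 1 = enniatin B 25 µM full block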); details: S. cerevisiae pump-expressing triplex, Nile Red efflux flow cytometry; at 10 µM; stronger effect = higher value; the pumps come from Candida albicans
[15] = molecular target: ATP-binding cassette sub-family B member 6 (Homo sapiens) (UniProt Q9NP58); experiment: blockers of ABCB6-driven porphyrin uptake – K562-ABCB6 cells, flow cytometry, validation set, pilot screen (AID 588550;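 active = inhibition above the screen-wide mean plus 3 SD, about 51%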;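 note: 0% = DMSO wells and 100% = benzethonium chloride 70 µM positive control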); details: K562-ABCB6 porphyrin accumulation, 1 h, at 10 µM, stronger effect = higher value
[16] = AML differentiation inducers, ER-HoxA9 marrow cells – cell-based, GFP/MAC1 double positive, flow cytometry, validation set, primary screen (AID 588685); details: stronger effect = higher value, normalized: vehicle 0, fulvestrant 100;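 note: compound exposure lasts four days before antibody staining and flow analysis; 0% = DMSO wells and 100% = 5 µM fulvestrant positive control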

Chain of Integrin beta-1 (Homo sapiens) + Integrin alpha-4 (Homo sapiens) (P05556 whole entry, looked up): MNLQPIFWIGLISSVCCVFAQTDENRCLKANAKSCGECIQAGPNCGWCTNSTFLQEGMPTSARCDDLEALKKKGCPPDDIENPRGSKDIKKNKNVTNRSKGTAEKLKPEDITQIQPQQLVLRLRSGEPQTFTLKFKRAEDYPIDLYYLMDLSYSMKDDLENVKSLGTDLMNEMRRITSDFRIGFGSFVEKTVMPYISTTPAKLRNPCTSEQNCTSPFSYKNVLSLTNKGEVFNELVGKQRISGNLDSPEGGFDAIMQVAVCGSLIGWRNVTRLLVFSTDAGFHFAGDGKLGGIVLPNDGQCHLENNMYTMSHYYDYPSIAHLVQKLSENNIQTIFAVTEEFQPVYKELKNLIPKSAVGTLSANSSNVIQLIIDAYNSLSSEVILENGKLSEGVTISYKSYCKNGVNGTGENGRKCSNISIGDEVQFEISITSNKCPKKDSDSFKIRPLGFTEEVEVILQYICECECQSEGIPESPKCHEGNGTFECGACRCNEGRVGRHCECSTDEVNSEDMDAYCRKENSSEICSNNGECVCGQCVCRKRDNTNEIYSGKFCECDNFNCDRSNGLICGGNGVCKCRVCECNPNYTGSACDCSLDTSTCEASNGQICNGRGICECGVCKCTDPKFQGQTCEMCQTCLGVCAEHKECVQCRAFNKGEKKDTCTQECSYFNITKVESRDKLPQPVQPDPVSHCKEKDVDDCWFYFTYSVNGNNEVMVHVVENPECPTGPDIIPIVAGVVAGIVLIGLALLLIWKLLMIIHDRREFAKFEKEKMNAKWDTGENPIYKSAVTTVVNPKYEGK
Chain of Integrin beta-1 (Homo sapiens) + Integrin alpha-4 (Homo sapiens) (P13612 whole entry, looked up): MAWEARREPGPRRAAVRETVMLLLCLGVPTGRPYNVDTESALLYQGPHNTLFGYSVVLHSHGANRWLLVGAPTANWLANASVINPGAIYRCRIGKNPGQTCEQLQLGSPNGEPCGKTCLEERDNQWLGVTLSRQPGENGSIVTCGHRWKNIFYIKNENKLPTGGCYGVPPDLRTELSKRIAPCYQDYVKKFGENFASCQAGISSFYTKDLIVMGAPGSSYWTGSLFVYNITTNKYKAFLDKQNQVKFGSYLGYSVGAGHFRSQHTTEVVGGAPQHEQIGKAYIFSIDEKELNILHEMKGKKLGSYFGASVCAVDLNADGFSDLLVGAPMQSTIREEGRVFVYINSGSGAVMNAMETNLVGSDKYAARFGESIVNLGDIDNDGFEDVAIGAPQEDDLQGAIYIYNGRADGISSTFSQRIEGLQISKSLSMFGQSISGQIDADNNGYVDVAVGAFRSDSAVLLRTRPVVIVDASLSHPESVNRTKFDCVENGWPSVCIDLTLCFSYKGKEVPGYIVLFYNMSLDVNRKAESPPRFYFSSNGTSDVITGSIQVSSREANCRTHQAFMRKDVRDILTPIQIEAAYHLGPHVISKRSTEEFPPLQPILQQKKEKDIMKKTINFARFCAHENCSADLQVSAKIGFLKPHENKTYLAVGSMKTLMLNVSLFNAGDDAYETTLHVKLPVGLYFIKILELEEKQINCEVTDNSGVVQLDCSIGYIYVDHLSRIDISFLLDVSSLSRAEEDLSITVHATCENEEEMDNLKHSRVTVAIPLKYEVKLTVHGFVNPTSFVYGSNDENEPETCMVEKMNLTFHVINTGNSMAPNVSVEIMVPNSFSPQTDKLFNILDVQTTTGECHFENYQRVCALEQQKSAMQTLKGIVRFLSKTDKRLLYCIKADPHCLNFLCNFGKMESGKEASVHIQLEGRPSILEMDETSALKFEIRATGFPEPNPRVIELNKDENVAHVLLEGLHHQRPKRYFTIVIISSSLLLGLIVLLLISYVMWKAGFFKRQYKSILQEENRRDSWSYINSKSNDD
Chain of AP-2 complex subunit beta (Homo sapiens) (P63010 whole entry, looked up, the tested form may be a part, one chain of several): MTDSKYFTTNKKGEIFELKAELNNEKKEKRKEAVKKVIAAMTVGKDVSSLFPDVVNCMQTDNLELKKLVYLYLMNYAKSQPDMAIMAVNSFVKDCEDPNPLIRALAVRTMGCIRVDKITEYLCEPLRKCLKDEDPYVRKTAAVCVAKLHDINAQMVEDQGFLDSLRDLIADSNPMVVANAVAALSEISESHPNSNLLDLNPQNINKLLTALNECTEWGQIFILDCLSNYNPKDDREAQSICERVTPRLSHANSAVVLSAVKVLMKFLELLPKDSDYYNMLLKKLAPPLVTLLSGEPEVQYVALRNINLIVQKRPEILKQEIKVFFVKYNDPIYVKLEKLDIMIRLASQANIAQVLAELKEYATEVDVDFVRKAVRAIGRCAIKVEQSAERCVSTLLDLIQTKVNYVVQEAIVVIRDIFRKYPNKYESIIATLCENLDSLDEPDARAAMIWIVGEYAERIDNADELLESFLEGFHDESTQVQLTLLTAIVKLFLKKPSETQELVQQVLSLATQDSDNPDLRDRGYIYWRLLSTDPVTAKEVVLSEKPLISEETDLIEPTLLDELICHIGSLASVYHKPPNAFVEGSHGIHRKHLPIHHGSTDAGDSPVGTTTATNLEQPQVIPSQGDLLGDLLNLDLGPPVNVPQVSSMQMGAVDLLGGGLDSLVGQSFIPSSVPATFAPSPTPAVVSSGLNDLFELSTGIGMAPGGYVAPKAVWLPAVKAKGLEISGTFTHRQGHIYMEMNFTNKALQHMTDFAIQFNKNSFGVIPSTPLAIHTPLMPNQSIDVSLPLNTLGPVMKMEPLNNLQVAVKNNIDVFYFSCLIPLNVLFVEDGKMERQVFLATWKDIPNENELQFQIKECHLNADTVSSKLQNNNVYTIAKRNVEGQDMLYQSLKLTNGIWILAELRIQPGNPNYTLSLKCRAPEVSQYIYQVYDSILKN
Chain of Beta-adrenergic receptor kinase 1 (Homo sapiens) (P25098 whole entry, looked up): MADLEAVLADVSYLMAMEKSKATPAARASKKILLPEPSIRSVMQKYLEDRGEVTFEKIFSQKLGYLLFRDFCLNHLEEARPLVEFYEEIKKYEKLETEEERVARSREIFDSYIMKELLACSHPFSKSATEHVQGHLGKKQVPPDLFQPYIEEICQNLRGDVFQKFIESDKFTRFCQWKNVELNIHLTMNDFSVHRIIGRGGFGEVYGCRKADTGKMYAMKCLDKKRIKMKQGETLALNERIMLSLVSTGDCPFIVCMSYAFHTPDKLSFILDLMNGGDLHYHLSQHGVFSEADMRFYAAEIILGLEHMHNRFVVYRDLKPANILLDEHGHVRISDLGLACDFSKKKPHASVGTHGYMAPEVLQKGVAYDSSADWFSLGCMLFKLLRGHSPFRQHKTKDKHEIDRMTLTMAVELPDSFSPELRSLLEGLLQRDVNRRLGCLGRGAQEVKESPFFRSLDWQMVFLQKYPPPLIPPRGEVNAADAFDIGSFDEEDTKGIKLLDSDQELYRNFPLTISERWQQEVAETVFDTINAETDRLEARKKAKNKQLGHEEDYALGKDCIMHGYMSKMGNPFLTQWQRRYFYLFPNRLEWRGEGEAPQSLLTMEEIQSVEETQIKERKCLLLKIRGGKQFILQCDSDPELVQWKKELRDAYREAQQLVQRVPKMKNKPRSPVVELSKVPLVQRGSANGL
Chain of Beta-2 adrenergic receptor (Homo sapiens) (P07550 whole entry, looked up): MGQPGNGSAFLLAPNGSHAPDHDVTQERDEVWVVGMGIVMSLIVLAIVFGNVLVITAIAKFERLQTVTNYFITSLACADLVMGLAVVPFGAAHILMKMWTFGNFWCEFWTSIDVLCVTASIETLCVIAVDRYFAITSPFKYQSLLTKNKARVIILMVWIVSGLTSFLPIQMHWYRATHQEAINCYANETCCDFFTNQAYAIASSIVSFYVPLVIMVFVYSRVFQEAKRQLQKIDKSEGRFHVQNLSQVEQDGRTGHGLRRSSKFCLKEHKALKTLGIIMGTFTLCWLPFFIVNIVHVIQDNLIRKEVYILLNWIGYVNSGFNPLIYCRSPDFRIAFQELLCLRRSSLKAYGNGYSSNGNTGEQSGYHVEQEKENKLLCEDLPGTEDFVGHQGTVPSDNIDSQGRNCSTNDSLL
Chain of ATP-binding cassette sub-family B member 6 (Homo sapiens) (Q9NP58 whole entry, looked up): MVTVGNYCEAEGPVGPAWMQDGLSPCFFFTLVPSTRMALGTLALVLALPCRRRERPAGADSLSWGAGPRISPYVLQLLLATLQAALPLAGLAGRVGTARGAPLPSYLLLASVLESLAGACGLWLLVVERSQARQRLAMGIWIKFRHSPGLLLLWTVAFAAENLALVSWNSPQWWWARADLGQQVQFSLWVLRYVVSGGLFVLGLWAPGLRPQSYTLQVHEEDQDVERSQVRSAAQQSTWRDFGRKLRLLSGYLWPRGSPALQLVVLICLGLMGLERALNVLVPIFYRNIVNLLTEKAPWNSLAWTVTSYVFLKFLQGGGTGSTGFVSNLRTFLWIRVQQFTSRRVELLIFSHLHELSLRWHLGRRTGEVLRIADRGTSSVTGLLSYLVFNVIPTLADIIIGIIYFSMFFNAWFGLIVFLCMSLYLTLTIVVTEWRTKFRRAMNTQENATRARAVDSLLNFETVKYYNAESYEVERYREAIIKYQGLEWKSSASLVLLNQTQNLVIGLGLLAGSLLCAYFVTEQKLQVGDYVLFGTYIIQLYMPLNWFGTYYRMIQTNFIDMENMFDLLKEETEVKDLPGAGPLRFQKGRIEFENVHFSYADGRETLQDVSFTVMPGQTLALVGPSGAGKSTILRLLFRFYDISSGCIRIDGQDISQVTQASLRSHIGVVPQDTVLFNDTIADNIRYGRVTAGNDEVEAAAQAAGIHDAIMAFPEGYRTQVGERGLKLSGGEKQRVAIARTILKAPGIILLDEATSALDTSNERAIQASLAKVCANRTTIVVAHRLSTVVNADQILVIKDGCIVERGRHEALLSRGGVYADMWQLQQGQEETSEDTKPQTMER

CC(C)=CC/C=C1\CCC(C(=O)O)C(C(=O)O)C1 (stereo not drawn)
inactive: percent of DMSO control GFP [1] 89.5% | GFP response vs DMSO [2] 123% | percent response of DMSO control [3] 95.2% | GFP response vs DMSO [4] 81.4% | GFP response, % of DMSO [5] 87.5% | vesicle binding response [6] 160% | inhibition [7] -14.9% | superoxide response (% of plate) [8] 91.6% | aptamer binding inhibition [9] 6% | response [10] -0.75% | inhibition [11] -6.38% | response [12] 1.64% | binding (% of control) [13] 103% | efflux inhibition (fraction of control) [14] -0.35 | inhibition [15] 14% | differentiation response [16] -2.46%
63.2%: double positive events [6]

Cc1ccc([N+](=O)[O-])cc1NC1OC(CO)C(O)C1O (stereo not drawn)
inactive: percent of DMSO control GFP [1] 102% | GFP response vs DMSO [2] 105% | percent response of DMSO control [3] 104% | GFP response vs DMSO [4] 120% | GFP response, % of DMSO [5] 109% | vesicle binding response [6] 186% | inhibition [7] -16.4% | superoxide response (% of plate) [8] 108% | aptamer binding inhibition [9] 4% | response [10] -23% | inhibition [11] 7.17% | response [12] 2.59% | binding (% of control) [13] 103% | efflux inhibition (fraction of control) [14] -0.04 | inhibition [15] 3% | differentiation response [16] 2.89%
56.8%: double positive events [6]

CCSC(=O)CCCCCCCCCCCO
inactive: percent of DMSO control GFP [1] 101% | GFP response vs DMSO [2] 103% | percent response of DMSO control [3] 96.4% | GFP response vs DMSO [4] 127% | GFP response, % of DMSO [5] 106% | vesicle binding response [6] 348% | inhibition [7] 20.2% | superoxide response (% of plate) [8] 78.1% | aptamer binding inhibition [9] 0% | response [10] -27.7% | inhibition [11] 41.3% | response [12] 2.69% | binding (% of control) [13] 103% | efflux inhibition (fraction of control) [14] 0.17 | inhibition [15] -2% | differentiation response [16] -13.9%
59.6%: double positive events [6]

Cc1ccccc1NC(=O)C1(C)Cc2ccccc2C(=O)O1 (stereo not drawn)
61.4%: double positive events [6]
inactive: percent of DMSO control GFP [1] 100% | GFP response vs DMSO [2] 103% | percent response of DMSO control [3] 92.9% | GFP response vs DMSO [4] 131% | GFP response, % of DMSO [5] 101% | vesicle binding response [6] 161% | inhibition [7] 10.5% | superoxide response (% of plate) [8] 96.3% | aptamer binding inhibition [9] 1% | response [10] -11% | inhibition [11] 29.5% | response [12] -1.4% | binding (% of control) [13] 101% | efflux inhibition (fraction of control) [14] -0.28 | inhibition [15] -4% | differentiation response [16] 18.4%

COc1ccccc1OCC(O)COC(N)=O (stereo not drawn)
inactive: percent of DMSO control GFP [1] 93.3% | GFP response vs DMSO [2] 131% | percent response of DMSO control [3] 97.9% | GFP response vs DMSO [4] 82% | GFP response, % of DMSO [5] 84.5% | vesicle binding response [6] 133% | inhibition [7] 11.3% | superoxide response (% of plate) [8] 101% | aptamer binding inhibition [9] 1% | response [10] 1.55% | inhibition [11] -1.32% | response [12] -1.8% | binding (% of control) [13] 101% | efflux inhibition (fraction of control) [14] 0.01 | inhibition [15] 9% | differentiation response [16] 3.28%
62.5%: double positive events [6]

O=C(CCc1ccccc1)Nc1ccccc1C(F)(F)F
64.1%: double positive events [6]
inactive: percent of DMSO control GFP [1] 103% | GFP response vs DMSO [2] 105% | percent response of DMSO control [3] 107% | GFP response vs DMSO [4] 94.7% | GFP response, % of DMSO [5] 103% | vesicle binding response [6] 240% | inhibition [7] 2.66% | superoxide response (% of plate) [8] 96.3% | aptamer binding inhibition [9] 1% | response [10] -5.39% | inhibition [11] -5.17% | response [12] 2.37% | binding (% of control) [13] 100% | efflux inhibition (fraction of control) [14] 0.18 | inhibition [15] -2% | differentiation response [16] 0.24%

CC1(C)CC(O)(CNCc2ccc3c(c2)OCO3)CCO1 (stereo not drawn)
66.2%: double positive events [6]
inactive: percent of DMSO control GFP [1] 103% | GFP response vs DMSO [2] 102% | percent response of DMSO control [3] 101% | GFP response vs DMSO [4] 106% | GFP response, % of DMSO [5] 105% | vesicle binding response [6] 192% | inhibition [7] 15.9% | superoxide response (% of plate) [8] 104% | aptamer binding inhibition [9] 1% | response [10] -24.4% | inhibition [11] 44.7% | response [12] -2.49% | binding (% of control) [13] 104% | efflux inhibition (fraction of control) [14] -0.04 | inhibition [15] 2% | differentiation response [16] 0.92%

CCN1CCn2c3c(c4cc(Cl)ccc42)CCCC31 (stereo not drawn)
inactive: percent of DMSO control GFP [1] 99.3% | GFP response vs DMSO [2] 102% | percent response of DMSO control [3] 97.7% | GFP response vs DMSO [4] 107% | GFP response, % of DMSO [5] 116% | vesicle binding response [6] 154% | inhibition [7] -10.5% | superoxide response (% of plate) [8] 106% | aptamer binding inhibition [9] 5% | response [10] -10.7% | inhibition [11] -7.04% | response [12] 3% | binding (% of control) [13] 104% | efflux inhibition (fraction of control) [14] -0.09 | inhibition [15] -8% | differentiation response [16] -21.7%
62.3%: double positive events [6]

O=C(O)CCCCCN=C1CCc2ccccc2N1
inactive: percent of DMSO control GFP [1] 93% | GFP response vs DMSO [2] 132% | percent response of DMSO control [3] 101% | GFP response vs DMSO [4] 80.9% | GFP response, % of DMSO [5] 90.5% | vesicle binding response [6] 163% | inhibition [7] 10.3% | superoxide response (% of plate) [8] 118% | aptamer binding inhibition [9] 2% | response [10] -6.38% | inhibition [11] 4% | response [12] -0.07% | binding (% of control) [13] 98.7% | efflux inhibition (fraction of control) [14] 0.3 | inhibition [15] 9% | differentiation response [16] 0%
63.5%: double positive events [6]
